The source made the active and inactive calls. The calls were made as follows: active = hit-call score of the fitted dose curve at least 0.9, where 1 is the maximum; inactive = score below 0.9.
Tests used:
Details in all cases: mRNA level, 48 h; actives raise or lower the signal
[1] = read-out: Interleukin 6 Receptor (IL6R), IL6R (gene 3570); test: LTEA_HepaRG_IL6R: Life Technologies and Expression Analysis (LTEA) Assay for Interleukin 6 Receptor (IL6R) using HepaRG (AID 2283510);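 as to AC50: differentiated human HepaRG liver cells in serum-free induction medium; TaqMan qRT-PCR signal normalized to ACTB GAPDH and POLR2A housekeeping genes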
In short: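 Cells were thawed, plated and cultured 48 h, then medium was changed to serum-free induction medium. Chemicals were added in duplicate (100 uM top, half-log steps, 0.5% DMSO) for 48 h. Lysates were analyzed by qRT-PCR for IL6R expression.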

[2] = read-out: Potassium channel subfamily K member 1 (KCNK1), KCNK1 (gene 3775); test: LTEA_HepaRG_KCNK1: Life Technologies and Expression Analysis (LTEA) Assay for Potassium channel subfamily K member 1 (KCNK1) using HepaRG (AID 2283511)
In short: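 HepaRG, 48 h exposure, 8-pt half-log series top 100 uM, 0.5% DMSO vehicle, duplicates. Readout: KCNK1 transcript by qRT-PCR (Fluidigm array), housekeeping-normalized; bidirectional curve fit relative to DMSO baseline.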

[3] = read-out: Keratin 19 (KRT19), KRT19 (gene 3880); test: LTEA_HepaRG_KRT19: Life Technologies and Expression Analysis (LTEA) Assay for Keratin 19 (KRT19) using HepaRG (AID 2283512)
In short: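 Differentiated HepaRG cells in serum-free induction medium, exposed 48 h in duplicate to 8 half-log concentrations up to 100 uM in 0.5% DMSO. KRT19 mRNA by qRT-PCR, normalized to ACTB, GAPDH, POLR2A; bidirectional fit vs DMSO.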

[4] = read-out: JUN Transcription Factor, JUN (gene 3725); test: LTEA_HepaRG_JUN: Life Technologies and Expression Analysis (LTEA) Assay for JUN Transcription Factor using HepaRG (AID 2283513)
In short: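 Read-out is JUN transcript level by TaqMan qRT-PCR, normalized to ACTB, GAPDH and POLR2A, after 48 h chemical treatment of HepaRG cells. Concentration-response spanned eight half-log points up to 100 uM in 0.5% DMSO.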

[5] = read-out: Lipase C (LIPC), LIPC (gene 3990); test: LTEA_HepaRG_LIPC: Life Technologies and Expression Analysis (LTEA) Assay for Lipase C (LIPC) using HepaRG (AID 2283514)
In short: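 HepaRG, 48 h exposure, 8-pt half-log series from 100 uM in 0.5% DMSO, duplicates. Readout: LIPC mRNA by Fluidigm qRT-PCR, housekeeping-normalized (ACTB/GAPDH/POLR2A). Gain or loss fitted bidirectionally against DMSO baseline.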

[6] = read-out: Lipoprotein lipase (LPL), LPL (gene 4023); test: LTEA_HepaRG_LPL: Life Technologies and Expression Analysis (LTEA) Assay for Lipoprotein lipase (LPL) using HepaRG (AID 2283515)
In short: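 HepaRG, 48 h exposure, 8-pt half-log dilutions from 100 uM, 0.5% DMSO vehicle, duplicates; qRT-PCR (Fluidigm array) of LPL mRNA vs housekeeping genes; bidirectional curve fit relative to DMSO baseline.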

[7] = read-out: MicroRNA 122 (MIR122), gene 406906; test: LTEA_HepaRG_MIR122: Life Technologies and Expression Analysis (LTEA) Assay for MicroRNA 122 (MIR122) using HepaRG (AID 2283516); also: the transcript read is the microRNA miR-122
In short: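 Human liver HepaRG cultures receive test chemicals for 48 h at eight half-log concentrations from 100 uM. Expression is quantified by qRT-PCR with ACTB/GAPDH/POLR2A normalization and fitted bidirectionally against 0.5% DMSO.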

[8] = read-out: matrix metalloproteinase-10 (MMP10), MMP10 (gene 4319); test: LTEA_HepaRG_MMP10: Life Technologies and Expression Analysis (LTEA) Assay for matrix metalloproteinase-10 (MMP10) using HepaRG (AID 2283517)
In short: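 Transcript levels come from Fluidigm qRT-PCR normalized to three housekeeping genes, with curves fitted bidirectionally against 0.5% DMSO. Human HepaRG cells were dosed for 48 hours at concentrations up to 100 uM.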

[9] = read-out: MYC, MYC (gene 4609); test: LTEA_HepaRG_MYC: Life Technologies and Expression Analysis (LTEA) Assay for MYC using HepaRG (AID 2283518)
In short: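 Differentiated HepaRG cells exposed 48 h in serum-free induction medium to 8 concentrations (top 100 uM, half-log steps; 0.5% DMSO), duplicate. MYC mRNA measured by Fluidigm qRT-PCR, normalized to ACTB, GAPDH, POLR2A; bidirectional fit versus DMSO.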

[10] = read-out: matrix metalloproteinase-3 (MMP3), MMP3 (gene 4314); test: LTEA_HepaRG_MMP3: Life Technologies and Expression Analysis (LTEA) Assay for matrix metalloproteinase-3 (MMP3) using HepaRG (AID 2283519)
In short: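 qRT-PCR read-out of MMP3 mRNA (normalised to three housekeeping genes) in HepaRG liver cells after 48 h chemical exposure; 8-point half-log series, top 100 uM, 0.5% DMSO vehicle. Bidirectional curve fitting against DMSO baseline.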

[11] = read-out: Paternally Expressed 10 (PEG10), PEG10 (gene 23089); test: LTEA_HepaRG_PEG10: Life Technologies and Expression Analysis (LTEA) Assay for Paternally Expressed 10 (PEG10) using HepaRG (AID 2283520);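 as to AC50: PEG10 transcript by qRT-PCR normalised to ACTB GAPDH and POLR2A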
In short: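 Human HepaRG cultures are dosed for 48 h across an eight-point half-log series starting at 100 uM, with 0.5% DMSO as vehicle and baseline. Gain or loss of PEG10 transcript is measured by qRT-PCR and fitted in both directions.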

[12] = read-out: Nuclear factor NF-kappa-B p105 subunit (Homo sapiens) (UniProt P19838); test: LTEA_HepaRG_NFKB1: Life Technologies and Expression Analysis (LTEA) Assay for Nuclear Factor Kappa B Subunit 1 (NFKB1) using HepaRG (AID 2283521)
In short: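 NFKB1 transcript was measured by TaqMan qRT-PCR on Fluidigm arrays, normalised to three housekeeping genes and fitted in both directions against 0.5% DMSO. HepaRG cells were dosed in duplicate for 48 h in serum-free induction medium, eight half-log steps from 100 uM.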

[13] = read-out: Protein phosphatase 2A (PPP2R4), PTPA (gene 5524); test: LTEA_HepaRG_PPP2R4: Life Technologies and Expression Analysis (LTEA) Assay for Protein phosphatase 2A (PPP2R4) using HepaRG (AID 2283522)
In short: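 Cells were plated, cultured 48 h, switched to serum-free induction medium, then dosed for 48 h (8 points, max 100 uM, 0.5% DMSO). RNA was isolated and PPP2R4 expression measured by TaqMan qRT-PCR.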

[14] = read-out: Phosphatase and tensin (PTEN), PTEN (gene 5728); test: LTEA_HepaRG_PTEN: Life Technologies and Expression Analysis (LTEA) Assay for Phosphatase and tensin (PTEN) using HepaRG (AID 2283523)
In short: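 HepaRG, 48 h exposure, 8-pt half-log series from 100 uM top, 0.5% DMSO vehicle, duplicates. Readout: Fluidigm qRT-PCR of PTEN transcript; housekeeping normalization (ACTB, GAPDH, POLR2A). Gain or loss fitted relative to DMSO baseline.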

[15] = read-out: solute carrier (SLC22A1), SLC22A1 (gene 6580); test: LTEA_HepaRG_SLC22A1: Life Technologies and Expression Analysis (LTEA) Assay for solute carrier (SLC22A1) using HepaRG (AID 2283524);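 as to AC50: differentiated human HepaRG liver cells in serum-free induction medium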
In short: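 qRT-PCR readout (TaqMan, Fluidigm arrays) of SLC22A1 transcript, normalized to three housekeeping genes; bidirectional curve fit relative to 0.5% DMSO vehicle. Differentiated human HepaRG cells, 48 h chemical exposure, top concentration 100 uM, half-log steps, eight points.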

[16] = read-out: Pyruvate Dehydrogenase Kinase 4 (PDK4), PDK4 (gene 5166); test: LTEA_HepaRG_PDK4: Life Technologies and Expression Analysis (LTEA) Assay for Pyruvate Dehydrogenase Kinase 4 (PDK4) using HepaRG (AID 2283525)
In short: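 HepaRG (human liver line), 48 h chemical exposure, 8-pt half-log CRC top 100 uM, 0.5% DMSO vehicle, duplicates. Readout: TaqMan qRT-PCR of PDK4 mRNA, housekeeping-normalized; gain/loss fit relative to DMSO baseline.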

[17] = read-out: Nuclear factor erythroid 2-related factor 2 (Homo sapiens) (UniProt Q16236); test: LTEA_HepaRG_NFE2L2: Life Technologies and Expression Analysis (LTEA) Assay for Nuclear factor erythroid 2-related factor 2 (NFE2L2) Transcription Factor using HepaRG (AID 2283527)
In short: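 HepaRG, 48 h dosing, 8-pt half-log series from 100 uM in 0.5% DMSO, duplicates. Read-out: NFE2L2 mRNA by qRT-PCR (ACTB/GAPDH/POLR2A normalization). Bidirectional curve fit vs DMSO baseline.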

[18] = read-out: succinate dehydrogenase complex iron sulfur subunit B (SDHB), SDHB (gene 6390); test: LTEA_HepaRG_SDHB: Life Technologies and Expression Analysis (LTEA) Assay for succinate dehydrogenase complex iron sulfur subunit B (SDHB) using HepaRG (AID 2283528)
In short: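 SDHB transcript level read by TaqMan qRT-PCR, housekeeping-normalised (ACTB, GAPDH, POLR2A), after 48 h chemical treatment of plated HepaRG cells; eight concentrations top 100 uM, half-log steps, 0.5% DMSO, duplicates; fitted both directions against DMSO.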

[19] = read-out: Signal transducer and activator of transcription 3 (Homo sapiens) (UniProt P40763); test: LTEA_HepaRG_STAT3: Life Technologies and Expression Analysis (LTEA) Assay for Signal transducer and activator of transcription (STAT3) using HepaRG (AID 2283529)
In short: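 HepaRG, 48 h exposure, 8-pt half-log series (top 100 uM), 0.5% DMSO vehicle, duplicates. Readout: STAT3 transcript by Fluidigm qRT-PCR, housekeeping-normalized; bidirectional fit vs DMSO baseline.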

[20] = read-out: NAD(P)H dehydrogenase [quinone] 1 (NQO1), NQO1 (gene 1728); test: LTEA_HepaRG_NQO1: Life Technologies and Expression Analysis (LTEA) Assay for NAD(P)H dehydrogenase [quinone] 1 (NQO1) using HepaRG (AID 2283526)
In short: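 Transcript induction or suppression is quantified by qRT-PCR in human HepaRG liver cells dosed for 48 hours. Eight half-log concentrations topping at 100 uM are used, with 0.5% DMSO as vehicle and baseline.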

Measured: AC50

Chain of Nuclear factor erythroid 2-related factor 2 (Homo sapiens) (Q16236 whole entry, looked up): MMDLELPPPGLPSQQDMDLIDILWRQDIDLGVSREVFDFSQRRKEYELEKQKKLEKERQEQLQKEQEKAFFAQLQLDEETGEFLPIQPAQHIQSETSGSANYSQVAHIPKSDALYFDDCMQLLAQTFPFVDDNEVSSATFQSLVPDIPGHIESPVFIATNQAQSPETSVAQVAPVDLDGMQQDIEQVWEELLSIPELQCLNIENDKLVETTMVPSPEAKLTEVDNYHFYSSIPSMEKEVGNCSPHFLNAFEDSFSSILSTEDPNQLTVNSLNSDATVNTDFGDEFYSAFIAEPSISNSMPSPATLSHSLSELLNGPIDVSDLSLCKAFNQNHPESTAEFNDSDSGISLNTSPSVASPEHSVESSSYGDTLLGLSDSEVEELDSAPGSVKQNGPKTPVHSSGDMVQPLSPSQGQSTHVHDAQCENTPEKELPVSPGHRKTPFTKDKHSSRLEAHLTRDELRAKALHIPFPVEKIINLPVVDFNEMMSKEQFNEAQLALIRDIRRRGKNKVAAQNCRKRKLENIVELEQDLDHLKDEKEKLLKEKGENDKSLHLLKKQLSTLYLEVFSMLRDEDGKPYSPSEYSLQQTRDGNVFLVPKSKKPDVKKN
Chain of Signal transducer and activator of transcription 3 (Homo sapiens) (P40763 whole entry, looked up): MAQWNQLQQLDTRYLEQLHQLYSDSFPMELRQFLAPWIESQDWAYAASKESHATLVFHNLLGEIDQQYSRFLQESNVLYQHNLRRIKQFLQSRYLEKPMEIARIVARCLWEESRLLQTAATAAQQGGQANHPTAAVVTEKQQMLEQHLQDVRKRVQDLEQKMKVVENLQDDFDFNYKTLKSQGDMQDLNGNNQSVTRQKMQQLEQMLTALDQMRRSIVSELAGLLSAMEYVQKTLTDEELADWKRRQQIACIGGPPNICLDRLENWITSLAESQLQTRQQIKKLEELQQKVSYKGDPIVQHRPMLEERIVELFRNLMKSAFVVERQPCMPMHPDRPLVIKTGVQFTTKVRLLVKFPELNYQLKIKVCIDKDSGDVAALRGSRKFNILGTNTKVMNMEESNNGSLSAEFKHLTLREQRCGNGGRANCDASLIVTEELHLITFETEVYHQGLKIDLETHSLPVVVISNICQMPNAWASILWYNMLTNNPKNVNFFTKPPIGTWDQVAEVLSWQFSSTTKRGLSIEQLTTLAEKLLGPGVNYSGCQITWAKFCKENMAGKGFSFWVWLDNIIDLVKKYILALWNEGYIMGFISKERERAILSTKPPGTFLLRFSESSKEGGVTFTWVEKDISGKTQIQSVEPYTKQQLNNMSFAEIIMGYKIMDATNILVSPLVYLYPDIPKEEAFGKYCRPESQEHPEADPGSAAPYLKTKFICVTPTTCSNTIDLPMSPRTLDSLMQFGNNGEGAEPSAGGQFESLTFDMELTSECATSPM
Chain of Nuclear factor NF-kappa-B p105 subunit (Homo sapiens) (P19838 whole entry, looked up): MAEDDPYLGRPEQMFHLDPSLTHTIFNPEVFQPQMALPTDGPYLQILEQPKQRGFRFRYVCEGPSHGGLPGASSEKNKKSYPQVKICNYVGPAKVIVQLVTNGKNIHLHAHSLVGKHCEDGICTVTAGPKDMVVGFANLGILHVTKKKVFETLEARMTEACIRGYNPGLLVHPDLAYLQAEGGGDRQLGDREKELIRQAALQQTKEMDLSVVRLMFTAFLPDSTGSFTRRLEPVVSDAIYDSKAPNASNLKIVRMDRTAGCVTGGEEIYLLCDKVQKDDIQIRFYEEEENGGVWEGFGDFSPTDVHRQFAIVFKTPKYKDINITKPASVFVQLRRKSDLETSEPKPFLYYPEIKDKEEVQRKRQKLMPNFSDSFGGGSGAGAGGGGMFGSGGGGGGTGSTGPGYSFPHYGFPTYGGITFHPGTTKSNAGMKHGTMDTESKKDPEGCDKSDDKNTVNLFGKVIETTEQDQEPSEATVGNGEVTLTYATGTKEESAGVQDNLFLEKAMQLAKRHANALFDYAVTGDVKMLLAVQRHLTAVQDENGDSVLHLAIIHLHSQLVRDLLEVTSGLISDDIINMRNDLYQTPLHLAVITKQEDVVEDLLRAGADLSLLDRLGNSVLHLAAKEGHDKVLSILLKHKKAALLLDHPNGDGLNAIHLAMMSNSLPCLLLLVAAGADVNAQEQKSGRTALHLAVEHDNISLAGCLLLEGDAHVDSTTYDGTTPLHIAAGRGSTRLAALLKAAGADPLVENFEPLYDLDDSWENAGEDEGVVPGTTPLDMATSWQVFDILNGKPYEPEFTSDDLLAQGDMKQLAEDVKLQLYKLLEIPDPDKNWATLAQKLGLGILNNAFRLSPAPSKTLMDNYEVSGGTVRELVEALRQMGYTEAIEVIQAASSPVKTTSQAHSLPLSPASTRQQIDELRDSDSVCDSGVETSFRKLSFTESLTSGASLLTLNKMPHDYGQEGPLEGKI

CC(O)CCO (centres undefined)
not listed: [20]
inactive: all other assays above

CCN(CC)N=O
inactive: all assays above

O=Cc1ccco1
inactive: all assays above

CCC[CH2][Sn]([Cl])([CH2]CCC)[CH2]CCC
active: [1] 50 µM | [2] 2.85 µM | [3] 0.297 µM | [4] 3.32 µM | [5] 1.46 µM | [7] 12.8 µM | [8] 1.73 µM | [10] 1.87 µM | [12] 9.07 µM | [15] 1.49 µM | [18] 50 µM | [19] 15.3 µM
inactive: [6] | [9] | [11] | [13] | [14] | [16] | [17]

CCCCC(CC)COC(=O)c1ccc(C(=O)OCC(CC)CCCC)c(C(=O)OCC(CC)CCCC)c1 (centres undefined)
inactive: all assays above

CCC12COCN1COC2
inactive: all assays above

CCCCCOC(=O)c1ccccc1C(=O)OCCCCC
inactive: all assays above

Clc1ccccc1Cl
inactive: all assays above

CC(C)(O)c1cnn2c(-c3ccc(F)c(-c4c(F)cccc4C#N)c3)cnc2n1
active: [5] 2.9 µM | [7] 13.1 µM | [15] 9.92 µM | [17] 6.33 µM
not listed: [20]
inactive: all other assays above

OCCCBr
inactive: all assays above

Cc1ccc(N=C=O)cc1N=C=O
active: [3] 23.9 µM | [5] 50 µM | [6] 3.41 µM | [7] 50 µM | [8] 27 µM | [9] 19.3 µM | [11] 12.4 µM | [15] 30.6 µM | [16] 19.6 µM
not listed: [20]
inactive: all other assays above

C1=Cc2cccc3cccc1c23
inactive: all assays above

O=[N+]([O-])c1ccc(Oc2ccc(Cl)cc2Cl)cc1
active: [3] 41.1 µM | [9] 32.8 µM | [11] 50 µM | [16] 11.3 µM
inactive: all other assays above

c1ccc2c(c1)oc1ccccc12
not listed: [11] | [20]
inactive: all other assays above
